Among the test systems are T-47D breast; BT-549 breast; MDA-MB-435 melanoma; SW-620 colon; HCT-116 colon; HCC-2998 colon; KM12 colon; MCF7 breast.
Experiment in all cases: NCI-60 one-dose screen, 48 h (100 = growth as untreated, 0 = no growth, -100 = all killed)
Conditions in all cases: 10 µM unless noted

Compounds without any hit were thinned out: in the full panel of roughly 83,000, 20% have a hit.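 Cell lines were cultured in 96-well plates, exposed to a single compound concentration, and assessed for percent growth 48 hours later.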 A number with no mark means an inactive call. The source made the active and inactive calls. Rule for the calls: active = growth percent below 10; inactive = the rest.

Drawing on PubChem BioAssay (NCI), this text covers growth for 16 molecules.

Turning to `CN(C)CC/C=C1\c2ccccc2Sc2ccc(Cl)cc21`, the growth is 70.7% with T-47D breast; 86.5% in the assay on BT-549 breast; 36.2% with MDA-MB-435 melanoma; 81.5% in the assay on SW-620 colon; 36.5% in the assay on HCT-116 colon; 27.4% in the assay on HCC-2998 colon. Moreover, in the assay on KM12 colon, the growth is 69.3%.

As to `O=C(O)c1ccc2nc(-c3ccc(OCCCCCOc4ccc(-c5nc6ccc(C(=O)O)cc6[nH]5)cc4)cc3)[nH]c2c1`, the growth in the assay with T-47D breast was 51.2%; in the assay on BT-549 breast it was 130%; in the assay with MDA-MB-435 melanoma it was 189%; in the assay with SW-620 colon, 57.1%; in the assay on MCF7 breast, 82.3%; in the assay with HCT-116 colon, 88.6%. For the same molecule, the growth in the assay with HCC-2998 colon was 16.4%; in the assay on KM12 colon it was 98.6%.

For `COc1ccc(-c2nn(-c3cccc(Cl)c3)cc2-c2cc(-c3ccc(Br)cc3)[nH]c(=O)c2C#N)cc1`, the growth with T-47D breast is 70.8%; in the assay on BT-549 breast, 66.3%; in the assay on MDA-MB-435 melanoma, 94.4%; with SW-620 colon, 73.5%; in the assay on MCF7 breast it was 65%; in the assay with HCT-116 colon it was 79.7%. Moreover, the figures for the growth with HCC-2998 colon and in the assay with KM12 colon were 98.4% and 91.8%, respectively.

As for `CO[C@H]1/C=C/C=C/C=C/C[C@H](OC(=O)[C@@H](C)NC(=O)C2CCCCC2)[C@H](C)[C@@H](O)/C(C)=C\CCC2=CC(=O)C=C(NC(=O)C1)C2=O`, the growth was -15.1% (active) with T-47D breast; -19.6% (active) in the assay with BT-549 breast; -29.1% (active) in the assay on MDA-MB-435 melanoma; 2.69% (active) in the assay with SW-620 colon; -18.4% (active) in the assay on HCT-116 colon; -19.2% (active) in the assay on HCC-2998 colon. Also, the growth with KM12 colon was -9.05% (active).

`COc1ccc(-c2nn(-c3ccc(NC(=O)c4cc(Cl)cc(Cl)c4)cc3)cc2-c2ccncc2)cc1Cl`: the growth is 67.4% in the assay on T-47D breast; 66.8% in the assay on BT-549 breast; 68.6% in the assay with MDA-MB-435 melanoma; 68.6% in the assay on SW-620 colon; 73.7% with MCF7 breast; 55.7% in the assay on HCT-116 colon. In addition, the growth was 49.6% in the assay with HCC-2998 colon and 29.7% in the assay with KM12 colon.

Take `Nc1ncnc2c1ccn2-c1cccc(NC(=O)c2cccc(C(F)(F)F)c2)c1`: the growth was 59.2% in the assay with T-47D breast; 89.9% with BT-549 breast; 59% in the assay on MDA-MB-435 melanoma; 90.2% in the assay on SW-620 colon; 58.6% in the assay on MCF7 breast; 68.5% in the assay with HCT-116 colon. In addition, the growth was 98.6% in the assay on HCC-2998 colon and 54% in the assay on KM12 colon.

On to `CCC1S/C(=N\N=C(/C)c2ccco2)N(c2ccccc2)C1=O` (stereo not drawn), for which the growth with T-47D breast was 107%; in the assay on BT-549 breast, 106%; with MDA-MB-435 melanoma, 92.7%; in the assay with SW-620 colon it was 119%; in the assay with MCF7 breast, 81%; with HCT-116 colon, 68.6%. In addition, the growth with HCC-2998 colon was 112%; with KM12 colon, 86.1%.

Take `Cc1ccc(=O)n(-c2ccc(Br)cc2F)c1`: the growth in the assay on T-47D breast was 93.7%; in the assay on BT-549 breast, 94.5%; in the assay with MDA-MB-435 melanoma, 100%; in the assay with SW-620 colon, 103%; in the assay on MCF7 breast, 92.6%; with HCT-116 colon, 105%. Also, the results for the growth in the assay on HCC-2998 colon and in the assay with KM12 colon were 106% and 103%, respectively.

Consider `C[C@H]1C=C(C[C@@H](O)CCCCCCCCCC[C@@H](O)[C@H]2CCC(=O)O2)C(=O)O1`, for which the growth in the assay with T-47D breast was 92.6%; in the assay with BT-549 breast it was 112%; in the assay on MDA-MB-435 melanoma, 113%; in the assay with SW-620 colon, 99.9%; with HCT-116 colon, 87.9%; with HCC-2998 colon, 97.7%. In addition, in the assay on KM12 colon, the growth was 105%.

`COc1ccc(-c2nnc(SCC(=O)Nc3ccc(C(=O)/C=C/c4ccc(Cl)cc4)cc3)o2)cc1OC`: the growth in the assay with T-47D breast was 90.1%; with BT-549 breast, 57.3%; in the assay on MDA-MB-435 melanoma it was 81.1%; in the assay on SW-620 colon, 101%; in the assay with HCT-116 colon, 75.6%; in the assay with HCC-2998 colon it was 96%. Further, in the assay on KM12 colon, the growth is 97.9%.

Regarding `Cn1c(I)c(C#C[Si](C)(C)C)c(=O)[nH]c1=O`, the growth in the assay with T-47D breast is 21.9%; in the assay on BT-549 breast, 40.7%; in the assay with MDA-MB-435 melanoma, 58.7%; with SW-620 colon it was -66.5% (active); in the assay on MCF7 breast, 82.1%; in the assay on HCT-116 colon it was -43.1% (active). The growth in the assay with HCC-2998 colon was -67.1% (active); with KM12 colon it was 103%.

As to `CCCCOc1nc2ccc(Cl)cc2cc1/C=C/C(=O)/C=C/c1ccc(Cl)cc1`, the growth in the assay with T-47D breast was 53.8%; in the assay with BT-549 breast, 36.3%; in the assay with MDA-MB-435 melanoma, 2.31% (active); in the assay with SW-620 colon it was 42.5%; in the assay with MCF7 breast, 23%; in the assay with HCT-116 colon it was -29.1% (active). For the same molecule, the results for the growth in the assay with HCC-2998 colon and in the assay on KM12 colon were 60.4% and 51.6%, respectively.

For the molecule `[2H]c1nc(Nc2ncc(F)c(-c3cc(F)c4nc(C)n(C(C)C)c4c3)n2)c([2H])c([2H])c1CN1CCN(CC)CC1`, the growth was 71.8% in the assay with T-47D breast; 55.4% in the assay on BT-549 breast; 51.9% with MDA-MB-435 melanoma; 33.8% with SW-620 colon; 25.9% in the assay on MCF7 breast; 20.6% with HCT-116 colon. For the same molecule, the growth with HCC-2998 colon was 64.1%; with KM12 colon, 31.9%.

Regarding `COc1ccc2c(c1)/C(=C/c1c(-c3cc(OC)c(OC)c(OC)c3Br)nc3sccn13)C(=O)N2`, the growth with T-47D breast is 90.1%; in the assay on BT-549 breast, 86.2%; in the assay with MDA-MB-435 melanoma, 93.2%; with SW-620 colon, 94.4%; in the assay on MCF7 breast, 85%; with HCT-116 colon, 87.7%. The values for the growth in the assay on HCC-2998 colon and in the assay on KM12 colon were 134% and 94.6%, respectively.

For `COc1cc2c(cc1OC)-c1c(oc3c4c(ccc3c1=O)OC(C)(C)C=C4)CO2`, the growth was 39.2% with T-47D breast; 52.6% in the assay on BT-549 breast; 61.2% with MDA-MB-435 melanoma; 89.8% with SW-620 colon; 40.3% with HCT-116 colon; 81.5% in the assay on HCC-2998 colon. In addition, the growth in the assay on KM12 colon is 76.8%.

As for `O=C(CSc1nnc(-c2ccc(Cl)cc2)o1)Nc1ccc(C(=O)/C=C/c2ccccc2)cc1`, the growth with T-47D breast was 107%; with BT-549 breast it was 99.8%; in the assay on MDA-MB-435 melanoma, 91.4%; in the assay on SW-620 colon, 101%; with MCF7 breast, 53.1%; in the assay on HCT-116 colon, 65.7%. Further, the growth in the assay with HCC-2998 colon was 106%; in the assay with KM12 colon it was 100%.
